From PubChem
Lassa entry inh: qHTS for Inhibitors of binding or entry into cells for Lassa Virus; Lassa virus pseudotype entry inhibition, cell reporter; hit rate 1.2% among 300,000; Potency, µM (titrated, usually from 37.9 µM), actives largely listed as inhibitors; calls by dose curve; tested in HEK293 cells; further: nearly all actives have a fitted effect of over 50% in size
FMDV inh: High Throughput Screening for Foot and Mouth Disease Virus Antivirals; FMDV antiviral cell-based qHTS; Potency, µM (titrated, usually from 57.9 µM), usual class: inhibitors; hit rate 1.2% among 410,000; AID 1159524, 2015; calls by dose curve; tested in HEK293T cells; further: read-out not given here; nearly all actives have a fitted effect of over 45% in size
HCMV inh: qHTS Assay for inhibitors of the human cytomegalovirus (HCMV) | AID 1259415, 2018 | HFF cells, HCMV-luciferase reporter, 72 h; hits give low values | activity change, negative = inhibition, % at 57.5 µM | hit rate 4.5% among 410,000; in the data active means activity change below about -60%; inconclusive means no clear call, values can overlap the other calls; inactive means above about -39%
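Human foreskin fibroblasts infected with luciferase-reporter HCMV at MOI 1 PFU/cell, compounds at two doses. Luciferase measured 72 h post infection; normalized to buffer-only basal and Salinomycin (10uM) controls.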
MARV entry inh: qHTS for inhibitors of binding or entry into cells for Marburg Virus. Potency, µM (titrated, usually from 37.8 µM), most hits filed as inhibitors. Marburg virus pseudotyped entry inhibition, cell reporter. hit rate 1.8% among 300,000; calls by dose curve; tested in HEK293 cells
HCV inh: qHTS Assay for Inhibitors of Hepatitis C Virus (HCV) | Huh7.5.1 HCVcc-Cre infection, luciferase reporter, 44 h | Potency, µM (titrated, usually from 41.8 µM), most hits filed as inhibitors | hit rate 3.4% among 340,000 | AID 651820, 2012; active means well fitted inhibition curve with a large enough effect; inconclusive means small, poorly fitted or top-dose-only effect, or another doubt; inactive means no such curve, though single readings can be large or run the other way
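Compounds are dispensed onto cells plated 4 h earlier at 1,000 per well, with HCVcc-Cre virus (about 0.5 moi) added next. Following 44 h of culture, luminescent signal is measured for 15 sec after 15 min with substrate at room temperature.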
Numbers stand for hits; n = inactive; u = inconclusive; x = no result given; ! = not confirmed by another sample. Compounds with a hit are over-represented: about 7.9% of the library has one in this group of screens.

SMILES	Lassa entry inh	FMDV inh	HCMV inh	MARV entry inh	HCV inh
CC(=O)c1c(C)[nH]c(C(=O)CSc2ccc(F)cc2)c1C	u	n	u	u	12.6µM
c1ccc(N2CCN(c3c4c(nc5ncnn35)CCC4)CC2)cc1	n	u	-62.2	u	u
N#Cc1ccc(S(=O)(=O)N2CCC(C(=O)N3CCN(Cc4ccc5c(c4)OCO5)CC3)CC2)cc1	x	u	u	x	10µM
COc1ccccc1/C=C/C(=O)NCC(=O)N/N=C/c1ccc(C)o1	n	n	u	n	n
C[C@H]1CN([C@@H](C)CO)C(=O)CCCn2cc(nn2)CO[C@@H]1CN(C)S(=O)(=O)c1cn(C)cn1	x	x	n	x	x
CCN1CCN(Cc2c(O)ccc3c2O/C(=C\C=C\c2ccccc2)C3=O)CC1	u	n	u	u	u
CC1=Nc2cc(C(=O)NCCc3ccc(Cl)cc3)ccc2Sc2ccc(C)cc21	u	n	-65.3	7.94µM	x
CCc1cccc(C)c1NS(=O)(=O)c1ccc2c(c1)CC(C)N2C(=O)C1CC1 (centres undefined)	n	u	n	x	x
COc1cc2c(cc1NC(=O)CSc1nc3cc(Cl)ccc3s1)oc1ccccc12	n	n	n	u	n
COc1ccc2oc(/C=C/N(C)C)c(C(=O)c3ccc(Cl)cc3)c2c1	u	n	n	21µM	u
CC(C)COC(=O)N1CCCC1C(=O)O (centres undefined)	n	x	n	n	3.16µM
COCCNc1nc(-c2cc3ccccc3o2)cs1	3.98µM	n	n	u	u
CCOc1ccccc1N(CC(=O)Nc1cccnc1)S(=O)(=O)c1ccc(C)cc1	n	n	n	n	n
O=C(NCC1=C(Cl)CCCC1)C1CNCCC1C(F)(F)F (centres undefined)	x	x	x	n	x
CCN(CC)C(=O)CSc1nc2cc3c(cc2c(=O)n1CCCC(=O)NCCc1ccc(OC)c(OC)c1)OCO3	x	n	-67.2	n	n
COCCCNC(=O)c1ccc(Cn2c(=O)c3ccccc3n(Cc3ccccc3C)c2=O)cc1	n	n	-95.5!	u	u
CCc1ccc(-c2cc(C)no2)cc1S(=O)(=O)Nc1cc(OC)c(OC)c(OC)c1	u	n	n	x	x
CC(=O)NC(Cc1ccc(N(CCCl)CCCl)cc1)C(=O)NC(C(=O)O)C(C)C (centres undefined)	n	n	n	n	n
CCc1ccc(-c2nc(NC(=O)c3ccc(OCC(=O)Nc4ccc(F)cc4)c(OC)c3)sc2C)cc1	n	n	n	u	u
COCCn1c(=N)c(S(=O)(=O)c2ccc(F)cc2)cc2c(=O)n3ccccc3nc21	x	n	n	x	n
Cn1cc(C(=O)Cc2ccccc2)c2ccccc21	n	n	-67.1	n	u
O=C(CCCN1C(=O)c2cccc3cccc(c23)C1=O)N1CCN(c2ncccn2)CC1	x	n	-66.2	x	n
Cc1ccc(NC(=O)OC(C)N2CCCCC2)cc1NC(=O)OC(C)N1CCCCC1 (centres undefined)	u	n	n	5.01µM	25.1µM
COc1ccc(CNc2ncncc2-c2ccc3c(c2)OCO3)c(OC)c1	x	n	x	x	x
Oc1ccc(Cl)c2cccnc12	n	n	n	n	u
SMILES	Lassa entry inh	FMDV inh	HCMV inh	MARV entry inh	HCV inh
CC(=O)N[C@@H](C)C(=O)NCC1Cc2cccc(-c3ccccc3C(F)(F)F)c2O1 (some centres undefined)	x	n	x	x	x
O=C(CSc1nccn1Cc1ccc(Cl)cc1)NC1CCCC1	n	n	-62.6	x	x
COc1cc(/C=C/C(=O)c2ccccc2O)cc(OC)c1OC	x	31.6µM	n	x	n
COc1ccc2c(c1)C(=NN)c1cc(OC)ccc1-2	n	n	-87	n	u
CC1CCCCN1CCn1c(=S)[nH]c2ncccc2c1=O (centres undefined)	n	n	n	n	n
Cc1cc(C)c2c(C)c(C(=O)NCc3ccncc3)oc2c1	n	n	n	n	2µM
COc1cc(OC)c(-c2nnc3n(CCc4ccccc4)c(=O)c4ccccc4n23)cc1OC	x	x	n	x	n
CCN(Cc1ccccc1)C(=O)c1ccc(NC(=O)c2ccc(OC)cc2)cc1	x	n	u	x	12.6µM
Cn1c(C(=O)NCc2cccc(Cl)c2)cc2oc3ccccc3c21	u	n	-64	u	x
CCOC(=O)c1c(C)oc2c1c1c(c3ccccc32)OCN(CCCC(=O)O)C1	x	n	n	x	10µM
Cc1ccc(NC(=S)N(CCN2CCCCC2)Cc2ccco2)cc1Cl	u	n	n	u	n
O=S1(=O)CCC(NC(=S)SCCOc2ccccc2)C1 (centres undefined)	x	14µM	-69	x	u
CCOc1ccc(CN2CCNC(=O)C2CC(=O)NCc2csc(C(C)C)n2)cc1 (centres undefined)	x	n	n	x	n
CCOC(=O)c1nc2c(ccc3ccccc32)cc1C	n	n	n	n	u
COc1ccc(CCNC(=O)c2ccc3c(c2)N(Cc2ccc(F)cc2)C(=O)CS3)cc1OC	u	u	-66	x	x
Cc1ccc(S(=O)(=O)c2ccc(C)cc2)cc1	n	n	n	n	n
COc1ccc2c(c1)cc(C)c1nnc(SCC(=O)N3CCN(C(=O)c4ccco4)CC3)n12	n	x	x	n	n
O=C(CSc1nc(=O)n2ccccc2n1)NCc1ccc2c(c1)OCO2	n	n	n	n	u
O=S(=O)(NCc1cccnc1)c1cccn1-c1ncc(C(F)(F)F)cc1Cl	n	n	-61	u	u
O=C(NCCc1csc(-c2ccc(Cl)cc2)n1)c1ccco1	n	u	n	x	11µM
COc1ccc(C(=O)Nc2ccc3nc(N4CCC(C)CC4)cc(C)c3c2)cc1	n	32µM	n	u	x
COc1ccc(Cn2c(=O)n(Cc3ccco3)c(=N)c3c4c(sc32)COC(C)(C)C4)cc1	u	n	n	n	12.6µM
Cc1cc(Cl)ccc1OCC(=O)Nc1ccccc1N1CCOCC1	8.9µM	28µM	u	u	u
CN(C)S(=O)(=O)c1ccc(C(=O)OCC2CCCO2)cc1 (centres undefined)	n	n	n	n	n
N#Cc1nc(N2CCCC2)nc(N2CCCC2)n1	n	u	u	u	7.08µM
SMILES	Lassa entry inh	FMDV inh	HCMV inh	MARV entry inh	HCV inh
COc1ccc(CN(C)CC(=O)Nc2ccc(SC(F)F)cc2)cc1OC	u	17.8µM	n	u	u
CCOc1ccc(C(=O)NCC(c2ccc3c(c2)OCO3)N2CCN(c3ccccc3F)CC2)cc1 (centres undefined)	u	n	n	x	x
Cc1ccc(Cn2c(C(=O)Nc3ccc(Cl)cc3)cc3sccc32)cc1	n	n	n	n	x
CN(N=Nc1nc[nH]c1C(=O)NN)C1CCCCC1	n	n	n	u	n
CCOc1ccccc1NC(=O)Cn1nnc(C(=O)NCc2ccco2)c1N	n	n	-89.8	u	n
CC1CC(C)CN(C(=O)c2cn(C)c3ccc(S(=O)(=O)N(C)C)cc3c2=O)C1 (centres undefined)	x	n	n	x	n
COc1ccc(Nc2nc3[nH]c(=O)cc(O)c3s2)cc1	u	n	n	u	n
Cc1ccc(NC(=O)c2ccc3c(c2)OCCO3)cc1	4.5µM	n	n	13µM	n
Cc1ccc2[nH]cc(C(=O)CN3CCN(C)CC3)c2c1	n	n	n	u	n
Cn1c(Cl)cnc1C1CC(=O)c2cc(Cl)ccc2O1 (centres undefined)	u	20µM	-96	10µM	u
Cc1ccc(NC(=S)/N=C(\N)Nc2nc(C)c3cc(C)ccc3n2)c(C)c1	n	n	-86.3	u	2.82µM
COc1ccccc1N1CCN(C(=O)CCn2c(=O)[nH]c3ccccc3c2=O)CC1	n	n	n	n	n
